# Measured values as given in PubChem BioAssay.
# Unmarked numbers belong to inactive results. How the calls were made is not given here.
# Test: inhibitors of hydroxyurea-induced Chk1 phosphorylation, primary screen, imaging, HeLa, phospho-Chk1 nuclear intensity (AID 1187); further: test concentration not given here
# Conditions: hydroxyurea-induced phospho-Chk1 immunofluorescence imaging, higher = more signal
row,SMILES,z-score
1,COc1ccc([Si](C)(C)[C@H]2[C@H](CC(=O)N(CCO)Cc3ccccc3)O[C@@]3(C(=O)N(Cc4cccc(N5CCCCC5=O)c4)c4ccccc43)[C@@H]2C)cc1,-0.607
2,COCCCNC(=O)[C@@]1(Cc2ccccc2I)c2ccccc2C(=O)N(Cc2ccccc2C(F)(F)F)[C@H]1c1ccc(CO)cc1,-0.0472
3,CC[C@@H](O[Si](C#C[Si](C(C)C)(C(C)C)C(C)C)(C(C)C)C(C)C)c1cn([C@H](C)c2ccccc2)nn1,-0.469
4,COCCOC(=O)N1C(=O)[C@@]2(c3cc(C#CCC(C(=O)OC)C(=O)OC)ccc31)[C@H](C(=O)N1CCc3cc(OC)c(OC)cc3C1)[C@H]1C(=O)O[C@H](c3ccccc3)[C@H](c3ccccc3)N1[C@@H]2c1ccccc1OCCO,-0.252
5,CCCNC(=O)[C@@]1(Sc2ccc(C)cc2)CC(=O)N(Cc2cc(C(F)(F)F)cc(C(F)(F)F)c2)[C@@H]1c1ccc(CO)cc1,0.0821
6,Cc1ccc(S[C@]2(C(=O)NCc3ccccc3)CC(=O)N(Cc3ccccc3Cl)[C@@H]2c2ccc(CO)cc2)cc1,0.622
7,CC1(C)OB(/C=C\CC(OC(=O)c2ccncc2)c2ccccc2)OC1(C)C (stereo not given),0.415
8,COc1cc(Cc2cc3c(c(-c4ccccc4)n2)[Si](C(C)C)(C(C)C)OC3)cc(OC)c1OC,-0.317
9,C=CCOC(=O)[C@H]1[C@@H]2C(=O)O[C@@H](c3ccccc3)[C@@H](c3ccccc3)N2[C@@H](c2ccc(OCCOC(=O)[C@@H]3C[C@@H]4C(=O)N[C@@H](Cc5ccccc5)C(=O)N4[C@@H]3c3ccc(O)cc3)cc2)[C@]12C(=O)Nc1ccc(I)cc12,-0.152
10,CC1C2C(CCCO)=CC(C3C(=O)N(C(N)=O)C(=O)C23)N1Cc1cccc(OC(F)(F)F)c1 (stereo not given),0.181
11,COC(=O)[C@@]1(Cc2ccccc2)[C@H]2c3cc(C(=O)N(C)C)n(Cc4nc5ccccc5[nH]4)c3C[C@H]2CN1C(=O)c1ccccc1,0.0294
12,CO[C@H]1O[C@H](CO)[C@@H](OC(=O)Nc2cccc(F)c2)[C@H](OC(=O)Nc2ccc3c(c2)OCO3)[C@@H]1OC(=O)Nc1ccc2c(c1)OCO2,0.613
13,O=C1C2C=CC(C(O)c3ccccn3)N(Nc3ccc([N+](=O)[O-])cc3)C2C(=O)N1c1ccccc1 (stereo not given),-0.213
14,CC(C)N1C(=O)[C@@]2(Cc3ccccc31)c1ccccc1C(=O)N(Cc1ccccc1C(F)(F)F)[C@H]2c1ccc(CO)cc1,-0.0497
15,CN1C2C=C(c3ccc(CO)cc3)C(C3C(=O)N(C(N)=O)C(=O)C32)C1C1CC1 (stereo not given),0.169
16,CC(C)C[C@@H]1NC(=O)[C@@H]2C[C@H](C(=O)NCCCCCNC(=O)CS)[C@H](c3ccc(O)cc3)N2C1=O,0.313
17,CN(C)CCCCNC(=O)[C@H]1C[C@H]2C(=O)N[C@@H](CCCCN(C)C)C(=O)N2[C@H]1c1ccc(O)cc1,-1.46
18,CCOC(=O)C[C@H]1[C@H](OC(=O)c2ccccc2-c2ccccc2)[C@@H](NC(=O)CC(C)C)c2cc(OCCCO)ccc2N1C(=O)c1ccccc1,-0.151
19,CCCCCCc1nc(-c2ccc(OC)nc2)c(C)c2c1[Si](C(C)C)(C(C)C)OC2,0.0171
20,COCCCNC(=O)[C@]1(Cc2ccccc2CN=[N+]=[N-])N=C(c2ccc(OCCCO)cc2)O[C@@H]1c1ccccc1N=[N+]=[N-],-0.601
